The values below come from PubChem BioAssay AID778 (Sanford-Burnham Center for Chemical Genomics, 2007).

The inhibition is the drop in the measured response relative to a control, in per cent.

The campaign covered roughly 96,000 compounds. About 20,000 (21%) were called active.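 Rule for the calls: active = CYP2C19 inhibition above a set limit at 5 µM in the primary screen (cut at about 50% in these data); inactive = the rest.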 These entries were drawn from the full list.

The target in the experiment is Cytochrome P450 2C19 (Homo sapiens) (UniProt P33261). As to the kind of experiment: blockers of cytochrome P450 2C19 activity – biochemical, luminescence, ADME assay, primary screen (AID 778).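 Note: plate controls were negative control wells for no effect and 2.5 mM tranylcypromine positive control for full effect.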 The note with it: CYP2C19 Supersomes, luciferin-H EGE luminescence, 30 min; at 5 µM; hits give high values.
Chain of Cytochrome P450 2C19 (Homo sapiens) (P33261 whole entry, looked up): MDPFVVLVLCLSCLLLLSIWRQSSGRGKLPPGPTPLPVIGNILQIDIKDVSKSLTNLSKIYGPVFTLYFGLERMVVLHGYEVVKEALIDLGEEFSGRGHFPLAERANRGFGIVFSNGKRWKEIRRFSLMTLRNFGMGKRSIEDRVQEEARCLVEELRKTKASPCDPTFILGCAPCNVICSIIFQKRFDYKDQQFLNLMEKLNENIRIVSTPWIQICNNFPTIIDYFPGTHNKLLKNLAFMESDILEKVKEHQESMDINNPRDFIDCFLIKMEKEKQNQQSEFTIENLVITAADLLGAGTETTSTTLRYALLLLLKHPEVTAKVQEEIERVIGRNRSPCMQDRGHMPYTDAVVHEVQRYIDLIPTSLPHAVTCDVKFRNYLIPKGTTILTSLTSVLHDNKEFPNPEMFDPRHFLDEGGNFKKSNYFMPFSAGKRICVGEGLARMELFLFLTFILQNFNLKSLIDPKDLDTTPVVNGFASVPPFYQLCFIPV
For `COc1ccc2c(c1OC)C(=O)N(c1ncn[nH]1)C2`, the inhibition was -17.6% (inactive).

For `COc1cccc(/C=N\Nc2nncc(-c3ccccc3)n2)c1`, the inhibition was -7% (inactive).

With `CCOC(=O)/C(C#N)=C/c1ccc(OCC(=O)Nc2ccccc2)c(OC)c1`, the inhibition is 4.1% (inactive).

For the compound `CC(c1nnc(SCC(=O)Nc2sccc2C#N)n1-c1ccc(Cl)cc1)N(C)C` (stereo unspecified), the inhibition is 31.1% (inactive).

Turning to `COCc1nnc(NC(=O)CS(=O)(=O)Cc2ccccc2)s1`, the inhibition was 1.9% (inactive).

Consider `COc1ccccc1N1CCN(C(=O)c2c(-c3c(Cl)cccc3Cl)noc2C)CC1`, for which the inhibition was 78.9% (active).

On to `COc1cc2c(cc1OC)C(c1ccncc1)CC(=O)N2` (stereo unspecified), for which the inhibition is 16.4% (inactive).

As to `CCS(=O)(=O)n1nc(-c2ccc(OC)cc2)nc1SC`, the inhibition was 46% (inactive).

In the case of `CCCn1c(=O)c2ccccc2n2c(SCC(=O)/C(C#N)=C(\C)N)nnc12`, the inhibition is 4.2% (inactive).

With `CCc1nnc(NC(=O)c2cccs2)s1`, the inhibition is 14.6% (inactive).

On to `Cc1ccc(NC(=S)Nc2ncccc2C)c(C)c1`, for which the inhibition is 86.3% (active).

`CCOC(=O)c1cc2c(ccn2C)n1CC(=O)N1CCC(C)CC1`: the inhibition is 55.4% (active).

For the compound `O=C(O)c1ccc(COCC(F)(F)F)cc1`, the inhibition was -5.4% (inactive).

For the compound `CC(=O)c1ccc(Oc2cc(C)nc(-n3nc(C)cc3C)n2)cc1`, the inhibition is -5.5% (inactive).

Regarding `CC(C)(C)NC(=O)Cn1cnc([N+](=O)[O-])n1`, the inhibition was 6.1% (inactive).

As to `CC1CN(C(=O)c2ccc3c(c2)OCO3)OC(c2ccccc2)O1` (stereo unspecified), the inhibition was 74.6% (active).

`NC(=O)COc1ccc2c3c(c(=O)oc2c1)CCCCC3`: the inhibition was -3.8% (inactive).

Turning to `O=C1c2ccncc2C(=O)N1C1CCCCC1`, the inhibition is -1.7% (inactive).

For the compound `CC(Oc1ccc(Cl)cc1)c1ccnn1S(C)(=O)=O` (stereo unspecified), the inhibition was 69.5% (active).

On to `CCOC(=O)CNC(=O)c1nn(-c2cccc(OC)c2)c(=O)c2ccccc12`, for which the inhibition is 5.3% (inactive).

`O=C(Oc1cccnc1)c1cc2ccccc2oc1=O`: the inhibition is -9.9% (inactive).

`Cn1c2c(c(=O)n(C)c1=O)C(c1ccc(O)cc1)Nc1ccccc1O2` (stereo unspecified): the inhibition was 2% (inactive).

Turning to `O=C(NCc1ccco1)c1sc2cccc(F)c2c1Cl`, the inhibition is -8.9% (inactive).

Turning to `COC(=O)Cc1c(C)c2ccc(OCC(=O)NCc3ccc4c(c3)OCO4)cc2oc1=O`, the inhibition is 21.2% (inactive).

With `COc1ccc(CCn2c(-c3ccco3)nc3nc4ccccc4nc32)cc1OC`, the inhibition is 16.7% (inactive).

For `COc1ccc(C(=O)CSc2n[nH]c(N)n2)cc1`, the inhibition is 4.5% (inactive).

Turning to `O=C(OCc1cc2ccccc2[nH]c1=O)c1cccnc1`, the inhibition is 25.1% (inactive).

Turning to `CCOC(=O)CSC1=C(C#N)C(c2sccc2C)CC(=O)N1` (stereo unspecified), the inhibition is 22.9% (inactive).

For the compound `O=c1[nH]c2c(c(=O)n1Cc1ccccc1)CCC2`, the inhibition is -3.7% (inactive).

As to `COc1ccc(C(=O)N2CCc3cc(OC)c(OC)cc3C2c2cccc([N+](=O)[O-])c2)cc1` (stereo unspecified), the inhibition was 53.7% (active).

For `COc1ccc(-c2nc(CCNC(=O)c3ccc(Br)o3)cs2)cc1`, the inhibition is 58.8% (active).

For the compound `CCC1(CC)NC(=O)N(CC(=O)OCC(=O)Nc2ccc(C(F)(F)F)cc2)C1=O`, the inhibition is -6.3% (inactive).

`CC1(C)Cc2cccc(OCC(=O)Nc3nccs3)c2O1`: the inhibition is 60.6% (active).

On to `Cc1nc2ccc(C(=O)N3CCSCC3)cc2s1`, for which the inhibition is -5.2% (inactive).

In the case of `Cc1nn(CC(=O)Nc2ccc3c(c2)nc(CN2CCCCC2)n3C)c(=O)c2ccccc12`, the inhibition is 10.5% (inactive).

On to `Cc1ccc(C)c(S(=O)(=O)N2CC(=O)Nc3ccccc32)c1`, for which the inhibition was 32.8% (inactive).

Regarding `COc1ccc2c(c1OC)C(=O)c1ccccc1C2=O`, the inhibition is 17% (inactive).

Regarding `CCc1c(O)nc(SCC(=O)Nc2ccccc2)n(C(C)CC)c1=O` (stereo unspecified), the inhibition was 0.7% (inactive).

On to `Cn1c(SCC(=O)c2cccs2)nnc1-c1ccco1`, for which the inhibition is 42.3% (inactive).

For the compound `FC(F)(F)c1cc(-c2ccco2)nc(NCc2ccc(Cl)cc2)n1`, the inhibition is 57% (active).

For the compound `NS(=O)(=O)c1ccc(CCNC(=O)Nc2ccc(Cl)cc2)cc1`, the inhibition was 24.5% (inactive).

As to `CCCc1nc2ccccc2c(C(=O)OCC(=O)c2ccc3c(c2)NC(=O)CO3)c1CC`, the inhibition was -9.7% (inactive).

For the compound `O=C(NCc1cccs1)c1ccc2c(c1)ncn2C1CCCC1`, the inhibition was 5.6% (inactive).

As for `O=C(NCc1ccccn1)c1cnc2sccn2c1=O`, the inhibition is -12.6% (inactive).

With `CN1CCN(CCCNC(=O)c2cc3c(=O)oc4ccccc4c3s2)CC1`, the inhibition was -1.6% (inactive).

With `O=C(CSc1nnnn1-c1ccc2c(c1)CCC2)Nc1ccc2c(c1)OCCO2`, the inhibition was -2.7% (inactive).

`N#CC1=C(SCc2ccccc2)NC(=O)C(C#N)C12CCCC2` (stereo unspecified): the inhibition is 63.9% (active).

On to `Cn1c(CO)cnc1SCc1ccccc1`, for which the inhibition was 39.7% (inactive).

For `O=C(/C=C/Nc1ccccc1)c1cnc(-c2ccccc2)s1`, the inhibition is 0.3% (inactive).

With `CCOC(=O)c1nnn(CC(=O)Nc2cccc(F)c2)c1C(=O)OCC`, the inhibition is 95.7% (active).

On to `O=C(c1ccco1)N1CCN(C(=O)C2CCCN(S(=O)(=O)c3cccc4nsnc34)C2)CC1` (stereo unspecified), for which the inhibition is 1.6% (inactive).

Take `O=c1cc(CO)oc(CN2CCC(Cc3ccccc3)CC2)c1O`: the inhibition is 15.2% (inactive).

Regarding `O=C(CSCc1c(Cl)cccc1Cl)NN1C(=O)c2ccccc2C1=O`, the inhibition was 43.5% (inactive).

For `COc1ccccc1N(CC(=O)N1CCCCC1)S(=O)(=O)c1ccccc1`, the inhibition is 25.2% (inactive).

Turning to `CC1(C)CC(=O)C(C2=NC(C)(C)Cc3ccccc32)=C(O)C1`, the inhibition was 13.7% (inactive).

`O=C(CC(NS(=O)(=O)c1ccc(Cl)cc1)c1ccco1)NC1CCCC1` (stereo unspecified): the inhibition was 62.5% (active).

For `COc1cc(OC)c(C(=O)NC2CC(C)(C)NC(C)(C)C2)cc1OC`, the inhibition is -7.8% (inactive).

For the compound `CC(=O)Nn1cc2c(=O)n(C)c(=O)n(C)c2c1`, the inhibition was -4.8% (inactive).

As for `CCCN1C(=O)C(NC(C)=O)c2cc(OC)ccc21` (stereo unspecified), the inhibition is -12.9% (inactive).

For the compound `CCc1c(O)nc(SCC(=O)N2CCCCC2)n(-c2ccccc2C)c1=O`, the inhibition was 0.9% (inactive).

For the compound `CCC(C)n1[nH]c(=O)c2c(C)cc(C)nc21` (stereo unspecified), the inhibition was 10.9% (inactive).

For `CSCCC(NC(=O)COc1ccccc1)C(=O)OCC(=O)c1cc2ccccc2o1` (stereo unspecified), the inhibition was 28.3% (inactive).

`CCOC(=O)N1CCN(S(=O)(=O)c2cc(Br)cc3c2N(C(=O)C2CC2)CC3)CC1`: the inhibition was 30.1% (inactive).

Regarding `O=C(c1cccs1)N1CCN(C(=O)N2CCOCC2)CC1`, the inhibition was 2.3% (inactive).

With `O=C(O)CCSc1nnc(-c2ccccc2)n1-c1ccccc1`, the inhibition was 1.2% (inactive).

Consider `O=C(CCn1c(SCC(=O)c2ccccc2)nc2ccccc2c1=O)NCc1ccc(F)cc1`, for which the inhibition was 60.5% (active).

In the case of `O=C(COc1ncnc2c(Cl)cc(Cl)cc12)N1CCN(S(=O)(=O)c2ccccc2)CC1`, the inhibition was -6.9% (inactive).

`CN(C(=O)C1CCOC1)c1nnc(-c2cccnc2)s1` (stereo unspecified): the inhibition is 5.3% (inactive).

In the case of `Cc1ccc(C)c(N2CCN(S(=O)(=O)c3ccc4c(c3)oc(=O)n4C)CC2)c1`, the inhibition is 4.3% (inactive).

For the compound `CCOC(=O)NCc1ccc2c(c1)OCO2`, the inhibition was 48.5% (inactive).

On to `C=CCNC(=O)C1CC=CCC1C(=O)O` (stereo unspecified), for which the inhibition is -11.3% (inactive).

For `O=C(CNS(=O)(=O)c1ccc(Br)s1)NCc1ccc2c(c1)OCO2`, the inhibition is 63.1% (active).

Turning to `CCOc1cccc(C(=O)Nc2nnc(-c3cccs3)s2)c1`, the inhibition is 2.2% (inactive).

`CC(C)c1ccc(NC(=O)NC2CCCCC2)cc1`: the inhibition is -15.2% (inactive).

As for `Cc1cnc(NC(=O)CSc2nnc(-c3ccc(Cl)cc3Cl)n2N)s1`, the inhibition was 23.2% (inactive).

With `O=C(Cc1c(F)cccc1Cl)N1CCN(C(=O)c2ccco2)CC1`, the inhibition is 11.2% (inactive).

In the case of `COC(=O)Cc1csc(Nc2c(C)n(C)n(-c3ccccc3)c2=O)n1`, the inhibition is -4.9% (inactive).

Turning to `COCc1cc(=O)[nH]c2cc(NC(=O)C(F)(F)F)c(C)cc12`, the inhibition was 0.8% (inactive).

As to `CC(=O)OCc1cc(=O)n(C)c(=O)n1C`, the inhibition was 1.9% (inactive).

On to `Cc1ccc(NC(=O)CSc2nnc(-c3cnccn3)n2Cc2ccco2)cc1C`, for which the inhibition was 5.5% (inactive).

Take `CCc1cc(Br)ccc1NC(=O)C1CCCO1` (stereo unspecified): the inhibition is 30.5% (inactive).

In the case of `O=C(NC1CCCCC1)n1c(=O)oc2cc(S(=O)(=O)N3CCCCC3)ccc21`, the inhibition is 6.9% (inactive).

For the compound `C=CCOc1ccc(C2/C(=C(\O)c3c(C)[nH]c(C(=O)OC)c3C)C(=O)C(=O)N2CCN(C)C)cc1` (stereo unspecified), the inhibition was 2.1% (inactive).

Regarding `COc1ccc(CC(=O)Nc2nc3n(n2)C(c2ccccc2)CC(=O)N3)cc1OC` (stereo unspecified), the inhibition was -4.1% (inactive).

As for `Cc1cc(=O)oc2cc(OCC3CC(c4ccccc4Cl)=NO3)ccc12` (stereo unspecified), the inhibition was 50.8% (active).

Turning to `CCOC(=O)Cn1c(CN(Cc2ccccc2)Cc2ccccc2)nc2c1c(=O)[nH]c(=O)n2C`, the inhibition was 16.4% (inactive).

Take `c1ccc2cc3[nH]c(CN4CCCCC4)nc3cc2c1`: the inhibition is 82.7% (active).

With `Cc1ccc(-c2nnn(CC(=O)N(CCO)C(C(=O)NC(C)(C)C)c3ccncc3)n2)cc1` (stereo unspecified), the inhibition is 74% (active).

For the compound `Cn1c(CCN2CCCCCC2)nc2cc(NC(=O)Nc3ccccc3)ccc21`, the inhibition is -3.4% (inactive).

In the case of `COc1ccc(CCNC(=O)CSc2nnc(CNC(=O)c3cccs3)o2)cc1OC`, the inhibition is 2.4% (inactive).

For `COC(=O)c1ccc(CSc2nc3ccccc3c(=O)n2-c2cccc(OC)c2)o1`, the inhibition was 98.4% (active).

As for `C/C(=C\C(=O)c1cccnc1)Nc1ccc(C)c(C)c1`, the inhibition is 37.2% (inactive).

Consider `Cc1noc(C)c1S(=O)(=O)N(CC(=O)Nc1ccc2c(c1)OCCO2)c1ccc(C(C)C)cc1`, for which the inhibition was 55.8% (active).

Take `O=C(Nc1ccc(S(=O)(=O)N2CCCC2)cc1Cl)C1=COCCO1`: the inhibition is 16.2% (inactive).

Consider `Brc1cnc(N2CCCC2)nc1N1CCCCC1`, for which the inhibition was 1.7% (inactive).

With `O=C(c1cccc(S(=O)(=O)N2CCOCC2)c1)N1CCOCC1`, the inhibition was -6.3% (inactive).

Consider `CC(Oc1ccc(F)cc1F)C(=O)/C=C/N(C)C` (stereo unspecified), for which the inhibition is -6.9% (inactive).

As for `O=C(Cn1c(=O)sc2ccccc21)Nc1ccc2c(c1)OCCO2`, the inhibition was 7.6% (inactive).

Take `CCN1CCN(C(=O)c2ccccc2N(C)S(=O)(=O)c2ccc(C)cc2)CC1`: the inhibition was -7.6% (inactive).

`C=CCOc1ccc(Cl)cc1CNCCCN1CCOCC1`: the inhibition was 5.8% (inactive).

Regarding `CSc1ccc(S(=O)(=O)NCc2ccc(Cl)cc2)cc1`, the inhibition is 78.2% (active).
